Structures can show the parent of a compound that is named as a salt. ± gives the standard deviation of the averaged measurements.
What was measured:
[1] = tested on: Saccharomyces cerevisiae BY4741 SeMeCo community; assay: z-score of prototroph abundance vs DMSO median; higher = larger share of this subpopulation than in DMSO controls; conditions: 10 µM; 24 h; SM minimal medium; subpopulation (auxotrophy): Prototroph
How it was run: (§1)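 Automated confocal microscopy of paraformaldehyde-fixed cells was used to follow a Saccharomyces cerevisiae BY4741 community carrying four plasmids, each restoring one auxotrophy and encoding a distinct fluorescent protein. The community was pre-grown overnight to OD600 1.0, diluted to 0.3, and added at 70 µl to 384-well plates acoustically predosed with library drugs (10 µM final) for 24 h of growth in minimal SM medium. Single-auxotroph fluorescent strains set thresholds and autofluorescence correction, and each subpopulation's abundance was scored as a z-score against the vehicle-well median.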

[2] = tested on: Saccharomyces cerevisiae BY4741 SeMeCo community; assay: z-score of subpopulation abundance vs DMSO median, subpopulation auxotrophic for M; higher = larger share of this subpopulation than in DMSO controls; conditions: 10 µM; 24 h; SM minimal medium; subpopulation (auxotrophy): M
How it was run: as §1

[3] = tested on: Saccharomyces cerevisiae BY4741 SeMeCo community; assay: z-score of subpopulation abundance vs DMSO median, subpopulation auxotrophic for L; higher = larger share of this subpopulation than in DMSO controls; conditions: 10 µM; 24 h; SM minimal medium; subpopulation (auxotrophy): L
How it was run: as §1

[4] = tested on: Saccharomyces cerevisiae BY4741 SeMeCo community; assay: z-score of subpopulation abundance vs DMSO median, subpopulation auxotrophic for U; higher = larger share of this subpopulation than in DMSO controls; conditions: 10 µM; 24 h; SM minimal medium; subpopulation (auxotrophy): U
How it was run: as §1

[5] = tested on: Saccharomyces cerevisiae BY4741 SeMeCo community; assay: z-score of subpopulation abundance vs DMSO median, subpopulation auxotrophic for H; higher = larger share of this subpopulation than in DMSO controls; conditions: 10 µM; 24 h; SM minimal medium; subpopulation (auxotrophy): H
How it was run: as §1

[6] = tested on: Saccharomyces cerevisiae BY4741 SeMeCo community; assay: z-score of subpopulation abundance vs DMSO median, subpopulation auxotrophic for LU; higher = larger share of this subpopulation than in DMSO controls; conditions: 10 µM; 24 h; SM minimal medium; subpopulation (auxotrophy): LU
How it was run: as §1

[7] = tested on: Saccharomyces cerevisiae BY4741 SeMeCo community; assay: z-score of subpopulation abundance vs DMSO median, subpopulation auxotrophic for LM; higher = larger share of this subpopulation than in DMSO controls; conditions: 10 µM; 24 h; SM minimal medium; subpopulation (auxotrophy): LM
How it was run: as §1

[8] = tested on: Saccharomyces cerevisiae BY4741 SeMeCo community; assay: z-score of subpopulation abundance vs DMSO median, subpopulation auxotrophic for HM; higher = larger share of this subpopulation than in DMSO controls; conditions: 10 µM; 24 h; SM minimal medium; subpopulation (auxotrophy): HM
How it was run: as §1

[9] = tested on: Saccharomyces cerevisiae BY4741 SeMeCo community; assay: z-score of subpopulation abundance vs DMSO median, subpopulation auxotrophic for HU; higher = larger share of this subpopulation than in DMSO controls; conditions: 10 µM; 24 h; SM minimal medium; subpopulation (auxotrophy): HU
How it was run: as §1

[10] = tested on: Saccharomyces cerevisiae BY4741 SeMeCo community; assay: z-score of subpopulation abundance vs DMSO median, subpopulation auxotrophic for UM; higher = larger share of this subpopulation than in DMSO controls; conditions: 10 µM; 24 h; SM minimal medium; subpopulation (auxotrophy): UM
How it was run: as §1

[11] = tested on: Saccharomyces cerevisiae BY4741 SeMeCo community; assay: z-score of subpopulation abundance vs DMSO median, subpopulation auxotrophic for HL; higher = larger share of this subpopulation than in DMSO controls; conditions: 10 µM; 24 h; SM minimal medium; subpopulation (auxotrophy): HL
How it was run: as §1

[12] = tested on: Saccharomyces cerevisiae BY4741 SeMeCo community; assay: z-score of subpopulation abundance vs DMSO median, subpopulation auxotrophic for HLU; higher = larger share of this subpopulation than in DMSO controls; conditions: 10 µM; 24 h; SM minimal medium; subpopulation (auxotrophy): HLU
How it was run: as §1

[13] = tested on: Saccharomyces cerevisiae BY4741 SeMeCo community; assay: z-score of subpopulation abundance vs DMSO median, subpopulation auxotrophic for HLM; higher = larger share of this subpopulation than in DMSO controls; conditions: 10 µM; 24 h; SM minimal medium; subpopulation (auxotrophy): HLM
How it was run: as §1

[14] = tested on: Saccharomyces cerevisiae BY4741 SeMeCo community; assay: z-score of subpopulation abundance vs DMSO median, subpopulation auxotrophic for HUM; higher = larger share of this subpopulation than in DMSO controls; conditions: 10 µM; 24 h; SM minimal medium; subpopulation (auxotrophy): HUM
How it was run: as §1

[15] = tested on: Saccharomyces cerevisiae BY4741 SeMeCo community; assay: z-score of subpopulation abundance vs DMSO median, subpopulation auxotrophic for LUM; higher = larger share of this subpopulation than in DMSO controls; conditions: 10 µM; 24 h; SM minimal medium; subpopulation (auxotrophy): LUM
How it was run: as §1

[16] = tested on: Saccharomyces cerevisiae BY4741 SeMeCo community; assay: z-score of subpopulation abundance vs DMSO median, subpopulation auxotrophic for HLUM; higher = larger share of this subpopulation than in DMSO controls; conditions: 10 µM; 24 h; SM minimal medium; subpopulation (auxotrophy): HLUM
How it was run: as §1

[17] = tested on: Saccharomyces cerevisiae BY4741 SeMeCo community; assay: mean cell size (pixel area) (pixels); higher = larger cells; conditions: 10 µM; 24 h; SM minimal medium
How it was run: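 A Saccharomyces cerevisiae BY4741 community carrying four plasmids, each with a fluorescent marker and each complementing one auxotrophy, was exposed for 24 h to drug at a final 10 µM in SM medium in acoustically predosed 384-well plates. The overnight preculture (OD600 = 1.0) was diluted to OD600 = 0.3 before 70 µl was added per well. Cells were then fixed with paraformaldehyde, imaged by automated confocal microscopy and analysed in Harmony to derive mean cell pixel area per well, averaged over 3 replicates. Same SeMeCo high-content imaging drug screen: Selleck FDA-approved drugs at 10 µM, 24 h in SM medium, 384-well plates, 3 replicates.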

Structure (SMILES): CC(C)[C@H](N)C(=O)OCC(CO)OCn1cnc2c(=O)[nH]c(N)nc21 (stereo partly drawn) [Valganciclovir HCl]
- z-score of prototroph abundance [1]: 0.56
- z-score of subpopulation abundance [2]: -0.49
- z-score of subpopulation abundance [3]: 0.28
- z-score of subpopulation abundance [4]: -0.54
- z-score of subpopulation abundance [5]: 0.09
- z-score of subpopulation abundance [6]: -0.94
- z-score of subpopulation abundance [7]: -0.45
- z-score of subpopulation abundance [8]: -0.64
- z-score of subpopulation abundance [9]: -0.15
- z-score of subpopulation abundance [10]: -0.83
- z-score of subpopulation abundance [11]: -0.43
- z-score of subpopulation abundance [12]: -0.52
- z-score of subpopulation abundance [13]: 0.99
- z-score of subpopulation abundance [14]: -0.56
- z-score of subpopulation abundance [15]: 0.07
- z-score of subpopulation abundance [16]: -0.35

Structure (SMILES): C=C[C@H]1CN2CC[C@H]1C[C@H]2[C@H](O)c1ccnc2ccc(OC)cc12 [Quinine HCl Dihydrate]
- z-score of prototroph abundance [1]: -0.12
- z-score of subpopulation abundance [2]: 0.59
- z-score of subpopulation abundance [3]: -0.67
- z-score of subpopulation abundance [4]: 0.16
- z-score of subpopulation abundance [5]: 0.07
- z-score of subpopulation abundance [6]: -0.08
- z-score of subpopulation abundance [7]: -0.52
- z-score of subpopulation abundance [8]: -0.08
- z-score of subpopulation abundance [9]: 0.2
- z-score of subpopulation abundance [10]: 1.09
- z-score of subpopulation abundance [11]: -0.28
- z-score of subpopulation abundance [12]: -0.42
- z-score of subpopulation abundance [13]: 0.48
- z-score of subpopulation abundance [14]: 0.21
- z-score of subpopulation abundance [15]: 0.52

Structure (SMILES): O=C1Cc2cc(CCN3CCN(c4nsc5ccccc45)CC3)c(Cl)cc2N1 [Ziprasidone HCl]
- z-score of prototroph abundance [1]: -0.07
- z-score of subpopulation abundance [2]: 0
- z-score of subpopulation abundance [3]: 1.56
- z-score of subpopulation abundance [4]: -0.99
- z-score of subpopulation abundance [6]: -0.33
- z-score of subpopulation abundance [7]: 1.54
- z-score of subpopulation abundance [8]: 0.58
- z-score of subpopulation abundance [9]: -0.4
- z-score of subpopulation abundance [10]: -0.51
- z-score of subpopulation abundance [11]: 1.22
- z-score of subpopulation abundance [12]: 0.15
- z-score of subpopulation abundance [13]: 1.1
- z-score of subpopulation abundance [14]: 0.81
- z-score of subpopulation abundance [15]: 0.56
- z-score of subpopulation abundance [16]: 0.44

Structure (SMILES): CC(C)(C)CC(C)(C)c1ccc(OCCOCC[N+](C)(C)Cc2ccccc2)cc1 [Benzethonium Chloride]
- z-score of prototroph abundance [1]: 0.89
- z-score of subpopulation abundance [2]: -2.12
- z-score of subpopulation abundance [3]: -0.55
- z-score of subpopulation abundance [4]: 0.39
- z-score of subpopulation abundance [5]: 0.3
- z-score of subpopulation abundance [6]: -0.86
- z-score of subpopulation abundance [7]: -0.72
- z-score of subpopulation abundance [8]: -1.27
- z-score of subpopulation abundance [9]: 0.13
- z-score of subpopulation abundance [10]: -0.2
- z-score of subpopulation abundance [11]: -0.38
- z-score of subpopulation abundance [12]: -0.61
- z-score of subpopulation abundance [13]: -0.12
- z-score of subpopulation abundance [14]: -0.76
- z-score of subpopulation abundance [15]: 0.65
- z-score of subpopulation abundance [16]: 0.07

Structure (SMILES): C=CCCCCCCCCC(=O)[O-].C=CCCCCCCCCC(=O)[O-].[Zn+2] [Zinc Undecylenate]
- mean cell size [17]: 11.6 ± 0.15
- z-score of subpopulation abundance [2]: -3.83
- z-score of subpopulation abundance [3]: -1.01
- z-score of subpopulation abundance [4]: -0.17
- z-score of subpopulation abundance [6]: -1.37
- z-score of subpopulation abundance [10]: -2.31
- z-score of subpopulation abundance [11]: -0.05
- z-score of subpopulation abundance [12]: 3.75
- z-score of subpopulation abundance [13]: -0.76
- z-score of subpopulation abundance [14]: -0.02
- z-score of subpopulation abundance [15]: -0.54
- z-score of subpopulation abundance [16]: 3.48

Structure (SMILES): COc1ccc(C(=O)NCc2ccc(OCCN(C)C)cc2)cc1OC [Itopride hydrochloride]
- z-score of subpopulation abundance [2]: 0.65
- z-score of subpopulation abundance [3]: 0
- z-score of subpopulation abundance [5]: -0.37
- z-score of subpopulation abundance [6]: 0.56
- z-score of subpopulation abundance [7]: 0.86
- z-score of subpopulation abundance [8]: 0.17
- z-score of subpopulation abundance [9]: 0.11
- z-score of subpopulation abundance [10]: 0.38
- z-score of subpopulation abundance [11]: -0.33
- z-score of subpopulation abundance [12]: 0.07
- z-score of subpopulation abundance [13]: 0.04
- z-score of subpopulation abundance [14]: 0.81
- z-score of subpopulation abundance [15]: 0.15
- z-score of subpopulation abundance [16]: -0.16

Structure (SMILES): CC(C)(C)C(=O)C(Oc1ccc(Cl)cc1)n1ccnc1 (stereo not drawn) [Climbazole]
- mean cell size [17]: 11.3 ± 0.047
- z-score of prototroph abundance [1]: -9.09
- z-score of subpopulation abundance [2]: 7.09
- z-score of subpopulation abundance [3]: -2.61
- z-score of subpopulation abundance [5]: 2.84
- z-score of subpopulation abundance [6]: -2.81
- z-score of subpopulation abundance [8]: 9.21
- z-score of subpopulation abundance [9]: 4.67
- z-score of subpopulation abundance [10]: 24.4
- z-score of subpopulation abundance [11]: 2.46
- z-score of subpopulation abundance [12]: 1.28
- z-score of subpopulation abundance [13]: 12.1
- z-score of subpopulation abundance [14]: 9.71
- z-score of subpopulation abundance [15]: 5.42

Structure (SMILES): N#Cc1ccc2[nH]cc(CCCCN3CCN(c4ccc5oc(C(N)=O)cc5c4)CC3)c2c1 [Vilazodone HCl]
- z-score of prototroph abundance [1]: -0.4
- z-score of subpopulation abundance [2]: 1.09
- z-score of subpopulation abundance [3]: 0.01
- z-score of subpopulation abundance [4]: -0.4
- z-score of subpopulation abundance [5]: 1.09
- z-score of subpopulation abundance [6]: -0.14
- z-score of subpopulation abundance [7]: 0.25
- z-score of subpopulation abundance [8]: 0.6
- z-score of subpopulation abundance [9]: 0.14
- z-score of subpopulation abundance [10]: -0.14
- z-score of subpopulation abundance [11]: 0.87
- z-score of subpopulation abundance [12]: -0.1
- z-score of subpopulation abundance [13]: -0.45
- z-score of subpopulation abundance [14]: 0.23
- z-score of subpopulation abundance [15]: 0.66
- z-score of subpopulation abundance [16]: -0.28

From the supplement of paper PMC8975748
